Bioassay records deposited in PubChem by Broad Institute.
A selection: hits, their analogues and other compounds. The true share with any hit is near 4.8%.
ALR H2O2 inh = human ALR oxidase inhibition via reduced H2O2 | purified ALR, DTT oxidation, H2O2 HRP-luminol luminescence | inhibition, % (concentration not given with the values) | 3.8% of 290,000 active | AID 485317;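 active = mean replicate inhibition above about 79%, with every replicate also reaching it, limit read from the data; inconclusive = only one of the two criteria met; inactive = mean below limit and not every replicate reaching it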
Target sequence (P55789 whole entry, looked up): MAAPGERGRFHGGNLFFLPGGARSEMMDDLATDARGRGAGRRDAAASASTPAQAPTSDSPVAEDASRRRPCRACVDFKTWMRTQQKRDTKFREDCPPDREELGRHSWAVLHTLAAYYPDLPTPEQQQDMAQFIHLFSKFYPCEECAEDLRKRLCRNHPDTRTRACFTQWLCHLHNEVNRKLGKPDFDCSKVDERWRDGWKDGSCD
HIF activator = HIF pathway transcriptional activation; U2OS HRE-luciferase reporter, luminescence; normalized: DMSO 0%, desferrioxamine 100%; activation, % at 7.5 µM (by protocol); 0.32% of 300,000 active; AID 1910;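 active = mean activation of at least 10% of the iron chelator positive control signal, with at least half of replicates also reaching 10%; inconclusive = mean and replicate majority disagree about reaching 10%; inactive = mean and most replicates under 10%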
AI-2 QS modul = modulators of Vibrio harveyi AI-2 quorum sensing system; activity change, % at 7.5 µM; Vibrio harveyi JMH597 AI-2 luminescence/OD600 ratio, 9 h; hits give low values; strain lacks LuxN and CqsS sensors; 0 = neutral-control median; 0.4% of 300,000 active; AID 2094; in the data active = activity change below about -75%, passing the limit was not always enough; inconclusive = no clear call, values can overlap the other calls;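 note: luminescence divided by OD600 gain over 9 h not by final OD600 alone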
SUMO Mot1 rescue = inhibitors of SUMOylation pathway: yeast Mot1-301 growth rescue | S. cerevisiae Mot1-301 growth rescue, ATP luminescence, 38.5C; percent above DMSO median, 100 means doubled | growth rescue, % at 18.8 µM | 1% of 320,000 active | AID 2716;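 active = every valid replicate shows activation above 250% relative to neutral control wells; inactive = the rest, any valid replicate at or below 250%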;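 note: OY570 slx delta 5 strain wells were the positive control but not used for scaling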
* marks the source's active call; other numbers are inactive results; ? = inconclusive; . = no result shown.

SMILES	ALR H2O2 inh	HIF activator	AI-2 QS modul	SUMO Mot1 rescue
CCN(C(=S)NC(=O)C1CC1)c1ccccc1	-3	1	1	-2
CCOc1cc(NC2CS(=O)(=O)CC2O)c(OCC)cc1NC(=O)c1ccccc1 (stereo unspecified)	89*	1	-18	4
COc1ccc(CNc2nc(NCc3ccc(OC)cc3)n(S(C)(=O)=O)n2)cc1	-15	0	8	14
CCOc1ccc(NC(=O)c2ccc(-c3csc(C)n3)cc2)cc1	-11	-1	.	11
CCCSc1cc(NCCOC(=O)CCC)c([N+](=O)[O-])c2nonc12	97*	0	-17	31
CCN1CCN(C(=O)CS(=O)Cc2nc(-c3cccc(C)c3)oc2C)CC1 (stereo unspecified)	99*	0	10	2
CC1CC(C)CN(S(=O)(=O)c2ccc3c(c2)CC(C)N3C(=O)C2CC2)C1 (stereo unspecified)	-5	0	21	504
COc1ccc(NC(=O)CSc2nc3ncccc3[nH]2)cc1OC	96*	1	12	4
CC(C)(C)NC(=O)COc1coc(CN2CCN(Cc3ccccc3)CC2)cc1=O	-4	2	11	-24
Cc1ccc(-c2nn(-c3ccccc3)cc2C2CC(c3cccs3)=NN2C(=O)CCC(=O)O)cc1 (stereo unspecified)	9	.	23	10
COc1ccc(C=NNC(=O)c2cc(C)oc2C)cc1O	99*	.	.	5
O=[N+]([O-])c1cc([N+](=O)[O-])c2nonc2c1Nc1ccccc1O	99*	2	2	-6
CCCNC(=O)c1[nH]c(C)c(C(C)=O)c1C	-12	0	-3	189
COC(=O)c1ccc(NC(=O)CSc2nncn2-c2ccccn2)cc1	99*	0	6	6
O=C(COc1ccc2ccccc2c1)NNC(=O)c1cnccn1	2	0	-6	-7
Cc1c(Cl)c(-c2n[nH]c(=S)n2-c2ccc(F)cc2)nn1C	91*	0	36	-7
Cc1oc(-c2cccc(Cl)c2)nc1CS(=O)(=O)CC(=O)NC1CC1	90*	0	-3	-1
Cc1ccccc1CN1[C@@H]2c3ccccc3C[C@@H]2OCCS1(=O)=O	-14	0	-6	-1
O=C(CN1C(=O)NC2(CCCCCC2)C1=O)c1cccs1	0	.	.	-6
Cc1cccn2c(=O)c(C=O)c(Cl)nc12	98*	0	26	1
CN(C)c1ccc(C2N(c3ccc(Cl)cc3)C(=O)C3CCCN32)cc1 (stereo unspecified)	64	0	5	-3
Cc1ccc(-c2csc(NS(=O)(=O)c3cccc(F)c3)n2)o1	52	.	.	4
CCc1c(C)nc(N2CCN(c3ccc(Cl)cc3)CC2)[nH]c1=O	.	0	17	8
O=C(Nc1ccc(NS(=O)(=O)c2ccccc2)cc1)c1ccccc1Cl	.	.	.	-13
Cc1cccc(OCC(=O)NCc2nc(-c3ccccc3)no2)c1	7	0	23	-21
SMILES	ALR H2O2 inh	HIF activator	AI-2 QS modul	SUMO Mot1 rescue
Cc1ccc(N=Nc2c(=O)[nH]n3c(C)cc(C)nc23)cc1	9	-1	1	-33
Cc1ccc(-c2nc(CSCC(=O)NCc3cccnc3)c(C)o2)cc1	99*	0	12	5
COC(=O)c1ccccc1NC(=O)c1ccc2c(c1)OCCCO2	8	2	17	182
COc1ccc(N2CCN(C3CCCN(C(=O)CN4CCOC4=O)C3)CC2)cc1 (stereo unspecified)	63	0	10	42
O=C(c1nc(-c2ccccc2)n(-c2ccccc2)n1)N1CCCCCC1	0	0	11	-2
COc1ccc(C(=O)NC(=S)NNC(=O)c2ccc(O)cc2)cc1[N+](=O)[O-]	97*	0	20	-7
CC(C)(C)c1ccc(Oc2ccc(NC(=O)c3ccccc3C(=O)O)cn2)cc1	93*	2	56	83
COC(=O)Nc1ccc(SCC(=O)c2cccc([N+](=O)[O-])c2)cc1	99*	-1	22	139
CC1(C)Nc2ccccc2N(Cc2ccc([N+](=O)[O-])cc2)C1=O	96*	-1	8	136
CCOc1cc(/C=N/Nc2nn3cnnc3c3ccccc23)ccc1O	82*	2	36	-9
O=C(COC(=O)CSc1ccc(Cl)cc1)Nc1ccc2[nH]c(=O)[nH]c2c1	.	.	.	0
O=C(CCSc1ccccc1)Nc1nccs1	2	2	24	-7
CCCn1c(C2CCCN2c2nc(-c3cccc(Br)c3)cs2)nc2ccccc21 (stereo unspecified)	-3	0	11	-16
COc1ccc(N2CCN(CCC3Oc4cc([N+](=O)[O-])ccc4NC3=O)CC2)cc1 (stereo unspecified)	86*	0	14	9
C[C@@H]1O[C@@H](O[C@@H]2C(=O)c3c(O)cc(O)cc3O[C@H]2c2ccc(O)c(O)c2)[C@H](O)[C@H](O)[C@H]1O	99*	.	.	6
O=C(Nc1ccc(Cl)cc1C(F)(F)F)c1ccccc1	0	0	11	3
COc1cccc(N2CCN(CC(=O)NCc3ccccc3)CC2)c1	98*	0	12	4
O=C(O)c1cc(NCc2ccc3c(c2)OCO3)ccc1N1CCOCC1	79*	0	45	-16
CCN(CC)C(=O)C1CCCN(C(=O)c2cc(COc3cccc(OC)c3)on2)C1 (stereo unspecified)	0	1	35	-8
CCOC(=O)c1c(OCC)[nH]c2ccc(O)cc12	87*	0	15	231
O=C1C2C3CCC(C3)C2C(=O)N1CNc1ccccc1 (stereo unspecified)	39	0	15	-7
O=C(CN1CCCCC1)NNc1nc(-c2ccccc2)c2cc(Br)ccc2n1	90*	0	-4	409
CSc1ccc(/C=C/C(=O)N2CCCN(C)CC2)cc1	99*	2	16	2
O=C(CNC(=O)c1ccccc1Cl)N/N=C/c1ccc2c(c1)OCO2	-11	-9	6	0
O=S(=O)(NC1CCCCC1)c1ccc(-c2csnn2)s1	-12	-1	22	297*
SMILES	ALR H2O2 inh	HIF activator	AI-2 QS modul	SUMO Mot1 rescue
Cc1ccc(NC(=S)NNc2ccc([N+](=O)[O-])cc2S(=O)(=O)Nc2ccccc2C(=O)O)cc1C	.	1	12	6
COc1ccc(F)c(CN2CCC(n3nccc3NC(=O)C3CCOC3)CC2)c1 (stereo unspecified)	-1	0	12	1
COc1cc(/C=N/NC(=O)C2CCN(CC(O)COCc3ccccc3)CC2)ccc1O (stereo unspecified)	99*	0	15	-2
CC1CCCC(NC(=O)COC(=O)c2cc3ccccc3oc2=O)C1C (stereo unspecified)	.	.	.	-5
COCCn1c(SCC(=O)Nc2ccc(F)cc2)nc2c([nH]c3ccccc32)c1=O	58	0	35	-3
COc1ccc(N2C(=O)CSC2c2cccs2)cc1 (stereo unspecified)	99*	0	20	690
O=C1NC(=O)/C(=C/c2cc3c(cc2Br)OCO3)S1	96*	4	5	-15
CCOc1ccc(N)c(SSc2cc(OCC)ccc2N)c1	7	2	10	-2
CC(C)NC(=O)Nc1cccc2c1O[C@H](CN(C)C(=O)NC1CCCCC1)[C@@H](C)CN([C@H](C)CO)C2=O	0	.	.	-7
COc1ccccc1NC(=O)CSc1nc2nccnc2c(=O)n1Cc1cccs1	96*	0	5	12
NNc1nc2ccc(Cl)cc2s1	.	2	23	375
Cn1c(CO)cnc1SCC(=O)c1ccc(Cl)cc1	99*	0	45	7
